# In paper PMC5540273 (PLoS ONE, 2017):
# Legend:
# Conditions in all cases: concentration: 1 μM, replicates: in singlicate; n = 1
# [1] = system: SgK110
# [2] = system: T1, TAK1
# T1 construct: gene MAP3K7
# [3] = system: TAOK1
# [4] = system: TAOK2
# [5] = system: TAOK3
# [6] = system: TBK1
# [7] = system: TEC
# [8] = system: TESK1
# [9] = system: TGFBR1
# [10] = system: TGFBR2
# [11] = system: TIE1
# [12] = system: T2, TIE2
# T2 construct: gene TEK
# [13] = system: TLK1
# [14] = system: TLK2
# [15] = system: TNIK
# [16] = system: TNK1
# [17] = system: TNK2
# [18] = system: TNNI3K
# [19] = system: T3, TRKA
# T3 construct: gene NTRK1
# [20] = system: TRKB
# 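Note: KINOMEscan kinase panel screen.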
SMILES,%Inh [1] [%],%Inh [2] [%],%Inh [3] [%],%Inh [4] [%],%Inh [5] [%],%Inh [6] [%],%Inh [7] [%],%Inh [8] [%],%Inh [9] [%],%Inh [10] [%],%Inh [11] [%],%Inh [12] [%],%Inh [13] [%],%Inh [14] [%],%Inh [15] [%],%Inh [16] [%],%Inh [17] [%],%Inh [18] [%],%Inh [19] [%],%Inh [20] [%]
Cc1ccc(NC(=O)c2cccc(C#N)c2)cc1-c1ccc(C(=O)Nc2ccncc2)cc1 [GSK1398463],3,0,0,23,3,20,11,0,0,0,11,21,0,0,13,16,21,29,0,0
CC(=O)Nc1n[nH]c2ncc(-c3ccccc3)cc12 [SB-548492],3,20,27,24,8,29,1,6,0,0,0,21,6,0,12,0,0,0,90.1,25
CC(C)(C)c1ccc(-n2cnc3c(N)ncnc32)cc1 [SKF-97263],0,10,6,0,8,15,12,0,0,6,14,0,0,0,0,5,10,12,18,0
CCc1nc(-c2cccc(N(C)S(=O)(=O)c3ccccc3)c2)c(-c2ccnc(Nc3ccc(N4CCN(C(C)=O)CC4)nc3)n2)s1 [GSK1645895],0,0,0,0,2,27,7,0,17,0,5,18,26,20,4,29,3,0,0,0
